Rows were chosen to be rich in hits. Some 4% of all compounds tested hit in one or more screens of this group.
UGM FP inh = M. tuberculosis UGM enzyme inhibitors, primary screen, biochemical, fluorescence polarization, single point; UDP-galactopyranose mutase (Mycobacterium tuberculosis (strain ATCC 25618 / H37Rv)), …; purified UGM, fluorescence polarization probe displacement; inhibition, % at 10 µM; 320,000 compounds, 0.06% hits; in the data active = inhibition above about 10%, passing the limit was not always enough; inconclusive = no clear call, values can overlap the other calls
Target sequence (P9WIQ1 whole entry, looked up): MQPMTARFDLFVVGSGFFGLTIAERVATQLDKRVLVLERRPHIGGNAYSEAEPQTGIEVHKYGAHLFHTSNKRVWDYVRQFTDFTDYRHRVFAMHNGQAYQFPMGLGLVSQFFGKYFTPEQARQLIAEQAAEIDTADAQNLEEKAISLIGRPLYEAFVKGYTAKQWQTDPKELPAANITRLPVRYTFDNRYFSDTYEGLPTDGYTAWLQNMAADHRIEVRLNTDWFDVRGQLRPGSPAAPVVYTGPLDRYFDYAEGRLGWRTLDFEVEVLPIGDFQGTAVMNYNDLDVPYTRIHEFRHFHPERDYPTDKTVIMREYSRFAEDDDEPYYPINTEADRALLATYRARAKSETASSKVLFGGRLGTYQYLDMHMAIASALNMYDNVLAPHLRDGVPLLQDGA
Mtb bLac sens = beta-lactam sensitization of Mtb H37Rv, H37Rv | inhibition, % at 25 µM | AID 434955, 2010 | 330,000 compounds, 0.27% hits | M. tuberculosis H37Rv growth with meropenem, percent inhibition;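 also: growth measured after seven days incubation then overnight dye step; 0% = bacteria only wells and 100% = bacteria with antibiotic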
GDH-TPI counter = GDH-TPI coupling enzyme inhibitors, primary screen, artefact control for M. tuberculosis FBA inhibitor project, biochemical, absorbance, full deck; GDH-TPI coupled enzyme counterscreen, NADH absorbance; inhibition, % at 4.8 µM; 360,000 compounds, 1.2% hits; AID 588335, 2011; in the data active = inhibition above about 30%;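 also: 0% = DMSO wells and 100% = wells lacking the enzyme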
Rv3671c protease = Rv3671c serine protease inhibitors, primary screen, biochemical, fluorescence polarization, M. tuberculosis H37Rv; P9WHR9; inhibition, % at 5.96 µM; 320,000 compounds, 0.048% hits; in the data active = inhibition above about 38%;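 also: extracellular domain of Rv3671c used as enzyme; 0% = enzyme with DMSO and 100% = no enzyme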
RecA splice inh = Mtb RecA intein splicing inhibitors, primary screen, biochemical, fluorescence, HTS; Protein RecA (Mycobacterium tuberculosis (strain ATCC 25618 / H37Rv)), P9WHJ3; 290,000 compounds, 0.75% hits; cell-free RecA intein splicing; inhibition, % (no concentration beside the values); in the data active = inhibition above about 30%; inconclusive = no clear call, values can overlap the other calls;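 also: 0% = vehicle wells and 100% = reference inhibitor control wells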
FBA Mtb inh = Mtb FBA enzyme inhibitors, primary screen, biochemical, fluorescence, strain H37Rv | Fructose-bisphosphate aldolase (Mycobacterium tuberculosis (strain ATCC 25618 / H37Rv)), … | purified M. tuberculosis FBA, fluorescence read-out | inhibition, % at 1 µM | 360,000 compounds, 2.3% hits | AID 588726, 2011; in the data active = inhibition above about 27%;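 also: 0% = vehicle and 100% = reference inhibitor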
GFP chromo cs = counter-screen: blocks GFP chromophore formation, dose response, counter-screen, biochemical, fluorescence, homogeneous. shares compounds with RecA splice inh. cell-free GFP chromophore formation. EC50, µM. 2,100 compounds, 83% hits. AID 434968, 2010
Active calls of the source: *; ? = inconclusive; . = not tested or not shown. Unless noted, no rule for the calls is given here.

SMILES | UGM FP inh | Mtb bLac sens | GDH-TPI counter | Rv3671c protease | RecA splice inh | FBA Mtb inh | GFP chromo cs
N#C/C(=N\Nc1ccc(S(=O)(=O)N2CCc3ccccc32)cc1)C(N)=S | 0 | 0 | 8 | 17 | 31* | -27 | 32*
Oc1c(Cl)cc(Cl)cc1CNc1nc2ccccc2[nH]1 | 6 | -1 | 14 | 5 | 6 | 1 | .
COc1ccc(NC(=O)Cn2nnc(C(=O)Nc3ccc(F)c(Cl)c3)c2N)cc1 | 2 | -9 | 11 | -36 | -4 | 3 | .
CCOC(=O)/C=C/C(=O)OCC(=O)Nc1c(Cl)cccc1Cl | 2 | 0 | -10 | 2 | 2 | -4 | .
COc1ccccc1/C=C1\CCC(C2CCCC2)C1=O (stereo unspecified) | 0 | -13 | 21 | -1 | 2 | 1 | .
O=c1c(Cl)nc2cc(Cl)ccc2n1CCNc1ncc(C(F)(F)F)cc1Cl | -2 | 100 | 5 | 6 | 67* | -1 | 0.31*
CN1CCN(C2=C(Cl)C(=O)C(c3cnc(N4CCCCC4)s3)=C(Cl)C2=O)CC1 | -2 | -5 | 14 | -7 | 83* | 5 | 3.7*
Cc1ccc(S(=O)(=O)Nc2ccc(O)c3ccccc23)c(C)c1 | 0 | 4 | -3 | . | 97* | 2 | 0.23*
Cc1cnc(C(=O)OCC(=O)Nc2cc(S(=O)(=O)N3CCOCC3)ccc2Cl)cn1 | 0 | -2 | 2 | 6 | . | 1 | .
C=CCc1cccc(C=Nc2c[nH]c(=O)[nH]c2=O)c1O | 4 | 0 | 7 | -11 | . | 1 | >38
CN(C)c1ccc(/C=[N+](\[O-])C(C)(C)/C=N/O)cc1 | 1 | 6 | 1 | -1 | 3 | -4 | .
Cc1cccc(C(=Cc2ccc([N+](=O)[O-])cc2)C(=O)O)c1 | . | . | 21 | . | . | -4 | .
Cc1c(Cl)cccc1Nc1ccccc1C(=O)O | 0 | 0 | 9 | 1 | 6 | 4 | .
COc1ccc(C2C(C(N)=O)=C(C)Nc3nc(CCCO)nn32)cc1OC (stereo unspecified) | 1 | -7 | -2 | 1 | -1 | 3 | .
COc1cc(CNCc2cc(OC)c(OC)c(OC)c2)cc(OC)c1 | -1 | 5 | 7 | -6 | -5 | -1 | .
Cc1ccc(CNC(=O)COC(=O)c2ccc(S(=O)(=O)NCc3ccco3)cc2)cc1 | 1 | 1 | 11 | -6 | . | 2 | .
O=[N+]([O-])c1cc(S(=O)(=O)C(F)(F)F)ccc1Sc1nc2ccccc2[nH]1 | 2 | 94 | 3 | -8 | 82* | -3 | 1.5*
Cc1nc(NCCc2ccc(S(N)(=O)=O)cc2)c2c(C)c(C)sc2n1 | 0 | -10 | -1 | 11 | 1 | -4 | .
Cc1cccc(NC(=O)CSc2n[nH]c(-c3ccncc3)n2)c1C | -2 | -8 | 3 | -4 | -2 | -1 | .
CCN(CC)C(=O)c1sc(NC(=O)Cc2cccs2)c(C#N)c1C | -1 | 0 | 11 | 3 | 6 | 5 | .
O=C1CCN(S(=O)(=O)c2ccccc2)N1 | 3 | -1 | -4 | -9 | 43* | 4 | 33*
COC(=O)c1cc2c(C)nn(-c3ccccc3)c2s1 | 2 | 1 | -5 | 3 | 2 | 35* | .
Cc1nn(-c2ccccc2)c(Cl)c1CN(C(=O)CCl)c1ccc(Cl)cc1 | 1 | 98 | -3 | -10 | 88* | 1 | 2.2*
CCOC(=O)c1c(C)[nH]c(C(=O)CN(C)CC(=O)Nc2ccccc2Cl)c1C | -2 | -10 | 7 | -13 | . | -1 | .
O=S(=O)(Nc1c(O)ccc2ccccc12)c1cccc2ccccc12 | -1 | -9 | 1 | -19 | 84* | 3 | 4.3*
OCCN1CCN(c2nc3ccccc3nc2-c2ccccc2)CC1 | 3 | -7 | 11 | -4 | -6 | 7 | .
COC(=O)c1ccc(C(c2c(C)[nH][nH]c2=O)c2c(C)[nH][nH]c2=O)cc1 | 0 | 5 | 3 | -6 | 95* | 0 | 1.4*
